± gives the standard deviation. In all, about 5,500 sequences were measured (“pre-steady-state target cleavage rate”: median about 0.1, highest 2% from about 0.64 on). The full list was thinned out, with the highest values kept by preference.
These sequences were tested on MIWI (PIWIL1) piRISC loaded with piRNA #2 (30 nt) (assay: pre-steady-state target cleavage rate (min^-1); MIWI and MILI are mouse PIWI proteins and EfPiwi is from a freshwater sponge; tags in brackets are library labels; higher = faster piRNA-guided slicing of the target). Conditions: guide: piRNA #2 5'p-UUAGGUAACCCAGUAGAUCCAGAGGAAUUC; auxiliary factor: 500 nM mouse GTSF1.
Protocol: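 Cleave-'n-Seq: a library of target RNAs (target site embedded in constant flanks, ACAGCATTCCGCGTTAGTGATATCCG... 5' flank; DNA-blocked outside the site) at 0.1 nM was incubated with 1 nM active mouse MILI or MIWI piRISC (synthetic 5'-monophosphorylated piRNA guide) with or without 500 nM mouse GTSF1 at 33 °C for 1 min to 16 h. Uncleaved targets were sequenced and normalised to non-target controls, and the pooled three trials were fitted to a burst-and-steady-state model to give the pre-steady-state cleavage rate (min^-1; k3 is constrained to at most 1e-4). Sequence is the target site only; target names encode pairing extent (gX:gY) and contiguous / 1-mismatch / 2-mismatch / bulge geometry. Fits with R² ≤ 0 are excluded.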

Sequence | pre-steady-state target cleavage rate
CUAUUCCUCUCGAUCUACUGGGUUACGUAA | 0.935 ± 0.047
GAAUUCCUCUGGAUCUACUGCGUUACCUAA | 0.469 ± 0.056
CUAUUCCUCUGGCAUCUACUGGGUUACCUAA | 0.399 ± 0.1
CUUUUCCACUGGAUCUACAGGGUUACCUAA | 0.248 ± 0.016
GAAUUCCUCUGGAUUCUACUGGGUUACCUAA | 0.224 ± 0.036
GAAUUCCUCUGGAACUAGUGGGUUACCUAA | 0.221 ± 0.027
CUUAAGGUCUGGAUCUUCUGGGUUACCAAA | 0.0379 ± 0.015
GAAUUCCUCUGGAUUUACUGGGUUACCUAA | 0.425 ± 0.073
CUAUUCCUCGGAUCUACUGGGUUACCUAA | 0.447 ± 0.083
GAAUUCCUCUCGAUCUACUCGGUUACCUAA | 0.123 ± 0.018
GAAUUCCUCUCCUUCUACUGGGUUACCUAA | 0.781 ± 0.06
CUAAUCCUCUGGAUCUACUGGGUUACGUAA | 0.66 ± 0.052
CUUUUCCUCUGGAUCUACUGUGUUACCUAA | 0.751 ± 0.048
GAAUUCCUCUCGAUCUACUGGGUUUCCUAA | 0.524 ± 0.06
CUUAAGGACUGGAUCUACAGCGUUACCUAA | 0.00714 ± 0.0051
CUUAAGGAGUGGAUCUACUGGGUUGCCUAA | 0.0417 ± 0.011
CUAUUCCUCUGGAUCUACUGGUGUUACCUAA | 0.00505 ± 0.0032
CAUAACCUCUGGAUCUACUGGGUUACCUAA | 0.234 ± 0.033
CUUAUCCUCUGGAUCUACUGGGUUAACUAA | 0.407 ± 0.071
CUAUUCCUCUGGAUCUACUGGGUUACCUAA [g2:g28:cont:t1A] | 0.388 ± 0.062
CUUAAGCAGAGGAUCUACUGGGUUACCUAA | 0.0315 ± 0.0087
GAAUUCCACAGGAUCUACUGGGUUACCUAA | 0.408 ± 0.05
CUUUUCCUCUGGAUAUACUGGGUUACCUAA | 0.628 ± 0.04
GAAUUCCUCUGGUUCUACUGGGUUACCUUA | 0.427 ± 0.064

Sequence | pre-steady-state target cleavage rate
CUUAAGGAGUGGUUCUACUGGGUUACCUUA | 0.0165 ± 0.004
CAUUUCCUCAGGAUCUACUGGGUUACCUAA | 0.701 ± 0.054
GAAUUCCUCUGGAUCUACUGUGGUUACCUAA | 0.00388 ± 0.0038
CUAUACCUCUGGAUCUACUGGGUUACGUAA | 0.674 ± 0.032
CUUAUCCUCUGGAUCUACUGGGUUACCUAA [g2:g26:cont:t1A] | 0.414 ± 0.063
CUUUUCCUCUCGAUCUACUGGGUUACCUAA | 0.602 ± 0.04
CUUAACCUCUGGAUCAACUCGGUUACCUAA | 0.0679 ± 0.013
GAAUUCCUCUGGAUCUACUGGGUUUCCUAA | 0.27 ± 0.047
CAUUUCCUCUCGAUCUACUGGGUUACCUAA | 0.808 ± 0.052
GAAUUCCUCUCGUUCUACUGGGUUACCUAA | 0.793 ± 0.058
CUUUUCCUCUGAUCUACUGGGUUACCUAA | 0.304 ± 0.036
CAAUUGCUCUGGAUCUACUGGGUUACGUAA | 0.536 ± 0.067
CUUAAGCUCUGGAUCUACUGGGUUACCUCAA | 0.0988 ± 0.015
CUUUUCCUCUGGAUCUACUGGGUUACCUAA [g2:g27:cont:t1A] | 0.408 ± 0.057
CUAUUCCUCUGGAUCUACUGGGUUACGUUA | 0.401 ± 0.055
CUAUUCCUCUCGAUCUACUGGGUUACCAAA | 0.711 ± 0.047
CUUUACCUCUCGAUCUACUGGGUUACCUAA | 0.47 ± 0.033
CAAUUCCUCUCGAUCUACAGGGUUACCUAA | 0.546 ± 0.038
CUUAAGGUCUGGAUCUUCUGGGAUACCUAA | 0.0453 ± 0.017
GAAUUCCACUGGAUCUACUGGGUUACGUAA | 0.803 ± 0.043
CAAUUCCUCUGGAUACUACUGGGUUACCUAA | 0.519 ± 0.068
CUUUUCCUCUGGAUCUACUGCCUUACCUAA | 0.0739 ± 0.012
CUUAUCCUCUGGAUCUACUGGGUUACCAUA | 0.497 ± 0.069
CAUUUCCUCUGGAACUACUGGGUUACCUAA | 0.612 ± 0.044

Sequence | pre-steady-state target cleavage rate
CUAUUCCUCUGAGAUCUACUGGGUUACCUAA | 0.471 ± 0.042
CUAUUCCUCACCAUCUACUGGGUUACCUAA | 0.384 ± 0.049
CAAUUCCUCUCGAUCUACUGGGUUACCAAA | 0.904 ± 0.073
CUAUAUCCUCUGGAUCUACUGGGUUACCUAA | 0.352 ± 0.071
CUUAAGGACUGGAUCUACUAGGUUACCUAA | 0.0835 ± 0.039
CUUAUCCUCUCGAUCUACUGGGUUACCUUA | 0.436 ± 0.032
CUAUUCCACUGGAUCUACUCGGUUACCUAA | 0.0817 ± 0.018
CUUAACCUCUGGAUAUACUGGGUUACCUAA | 0.552 ± 0.042
CUUUUCCUCUCGAUGUACUGGGUUACCUAA | 0.592 ± 0.043
CUUAACCUCUGGAUCUACAGGGUUAGCUAA | 0.0376 ± 0.0069
CUUUACCUCUGGAUCUACUCGGUUACCUAA | 0.0688 ± 0.0087
CUUAAGCUCUGGAUCUACUGGCUUACCUAA | 0.0576 ± 0.012
CUUAAGGACUGGAUUCUACUGGGUUACCUAA | 0.0274 ± 0.024
GAAUUCCUCUGGAUCUACUGGGUGACCUAA | 0.244 ± 0.038
CAAUUCCUCUGGAUCUACUGGUUACCUAA | 0.19 ± 0.046
CAAUUCCUCUGGAACUACUGGGUUUCCUAA | 0.348 ± 0.1
CUAUUCCACUGGAUCUACUGCGUUACCUAA | 0.542 ± 0.056
CUUAACCUCUCGUUCUACUGGGUUACCUAA | 0.401 ± 0.044
CAAUUCCUCUGGAUCUACUGGGUUACCAAA | 0.509 ± 0.068
CUUUUCCUCUGGAUCUACUGGGUUACCAUA | 0.437 ± 0.048
GAAUUCCUCUGGAUCUACUGGGUUAGCCUAA | 0.299 ± 0.036
CAAUUCCUCUGGUUCUACUCGGUUACCUAA | 0.167 ± 0.014
CAAUUCCUCUGGCUCUACUGGGUUACCUAA | 0.66 ± 0.04
CUAUUCCUCUGGAUCUACUGCGUUACGUAA | 0.539 ± 0.08

Sequence | pre-steady-state target cleavage rate
CAAUUCCACUGGAUCUACUGGGUUACCAAA | 0.456 ± 0.083
CUUAAGCUCUGGAACUACUCGGUUACCUAA | 0.0422 ± 0.011
CUUAUGCUCUGGAUCUACUGGGUUACGUAA | 0.534 ± 0.042
CUAUUCCUCUGGAUCUACUGGGUUACCAUA | 0.413 ± 0.054
CAAUUCCUCUAGAUCUACUGGGUUACCUAA | 0.807 ± 0.047
CUUAACCUCUGGAUCUACUCGGUUACCUUA | 0.052 ± 0.011
CUUAAGGACUGGAUCUACUGGGUUACCAUAA | 0.051 ± 0.039
CUUUUCCGUCUGGAUCUACUGGGUUACCUAA | 0.385 ± 0.039
CAAUUCCUCUGCAUCUACUGCGUUACCUAA | 0.666 ± 0.058
CAAUUCCUCUCGAUCUACUGGGUUACGUAA | 0.885 ± 0.061
CAAUUCCUCUGGUUCUACUGGGUUACCUUA | 0.475 ± 0.066
CAAUUCCUCUGGAUCUCCUGGGUUACCUAA | 0.231 ± 0.051
GAAUUGCUCAGGAUCUACUGGGUUACCUAA | 0.168 ± 0.037
CUAUUCCUCAGGAUCUACUGGGUUACGUAA | 0.499 ± 0.073
GAAUUCCUCUCGAUCUACUGGGUUAGCUAA | 0.237 ± 0.052
CUAUUCCUCUGGUUCUACUGGGUAACCUAA | 0.156 ± 0.033
CAAUUCCUGUGGAUCUACAGGGUUACCUAA | 0.268 ± 0.036
CUAUACCUCUGGUUCUACUGGGUUACCUAA | 0.696 ± 0.053
CAAUUCCUCUGCUUCUACUGGGUUACCUAA | 0.653 ± 0.056
CAAUUCCUCUGGAUCUACUGGGUUACCUGAA | 0.438 ± 0.14
GAAUUCCUCUGGAACUACUGGGUUUCCUAA | 0.646 ± 0.21
CUUAAGGUCUGGAUCUUCUGGGUAACCUAA | 0.0193 ± 0.011
GAAUUGCUCUGGAUCUACUGGCUUACCUAA | 0.0382 ± 0.014

From the supplement of paper PMC10338343
